Screening data deposited in PubChem BioAssay by National Center for Advancing Translational Sciences (NCATS).
FLuc modulator: qHTS profiling assay for firefly luciferase inhibitor/activator using purifed enzyme and Km concentrations of substrates (counterscreen for miR-21 project) | actives 6.9% (n = 360,000) | Luciferin 4-monooxygenase (Photinus pyralis), P08659 | Potency, µM (doses to about 57.5 µM), inactives show at the highest dose activity change, negative = inhibition, most hits filed as inhibitors | purified FLuc, Km substrates, luminescence inhibition;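 further: plate controls were vehicle for no effect and reference inhibitor for full effect; nearly all actives have a fitted effect of over 55% in size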
Target sequence (P08659 whole entry, looked up): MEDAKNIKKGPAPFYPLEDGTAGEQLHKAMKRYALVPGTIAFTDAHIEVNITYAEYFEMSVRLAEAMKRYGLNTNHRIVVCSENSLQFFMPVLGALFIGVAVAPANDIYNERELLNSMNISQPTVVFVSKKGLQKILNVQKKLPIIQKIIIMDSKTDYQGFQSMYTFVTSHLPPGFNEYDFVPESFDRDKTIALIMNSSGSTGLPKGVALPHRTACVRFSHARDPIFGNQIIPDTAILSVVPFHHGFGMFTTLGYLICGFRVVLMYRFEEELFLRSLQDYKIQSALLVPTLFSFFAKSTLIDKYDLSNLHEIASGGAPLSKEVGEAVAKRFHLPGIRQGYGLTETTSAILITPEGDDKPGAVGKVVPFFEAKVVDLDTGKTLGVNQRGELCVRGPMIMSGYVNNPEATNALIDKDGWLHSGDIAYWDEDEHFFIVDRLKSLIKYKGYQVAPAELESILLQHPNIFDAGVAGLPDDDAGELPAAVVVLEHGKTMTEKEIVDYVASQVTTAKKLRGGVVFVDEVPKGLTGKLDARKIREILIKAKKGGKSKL
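Purified P. pyralis luciferase, 10 nM final, with Km-level 10 uM D-luciferin and 10 uM ATP in 50 mM Tris acetate pH 7.5, 10 mM Mg acetate, 0.01% Tween-20, 0.05% BSA; 6-point qHTS titration about 60 µM downward; luminescence read.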
SMN2 splice up: qHTS Assay for Enhancers of SMN2 Splice Variant Expression; HEK293 SMN2-luciferase splicing reporter, luminescence, 30-36 h; Potency, µM (titrated, usually from 46.1 µM), inactives show at the highest dose activity change, positive = activation, most hits filed as activators; actives 2.8% (n = 210,000); AID 1458, 2008; further: % of control where 0% means no effect; nearly all actives have a fitted effect of over 55% in size
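qHTS luciferase splicing reporter: luminescence rises when SMN2 exon 7 is included in transfected HEK293 cells. Compound exposure lasted 30-36 h at 37C, with 4.5 mM final sodium butyrate as control, followed by a ONE-Glo read.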
Rab9 prom act: qHTS Assay for Rab9 Promoter Activators. Huh7 Rab9 promoter-luciferase reporter, luminescence, 24 h. Potency, µM (series often up to 9.22 µM), for the others: at the top dose activation, negative = inhibition, usual class: activators. actives 2.8% (n = 320,000); further: % of control where 0% means no effect; nearly all actives have a fitted effect of over 60% in size
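Stable Rab9-luc Huh7, 1500 cells/well, 2 h settle; cmpd in DMSO, 24 h, 37 °C/5% CO2; luciferase reagent 10 min RT; luminescence.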
NPC1 promoter act: qHTS Assay for NPC1 Promoter Activators; Huh7 NPC1 promoter luciferase reporter, 24 h; Potency, µM (highest dose often 9.22 µM), for inactives: at the top dose activation, usual class: activators; actives 2.4% (n = 320,000); AID 485313, 2010; further: % of control where 0% means no effect; nearly all actives have a fitted effect of over 60% in size
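Quantitative HTS used a cell-based reporter: Huh7 cells stably bearing the NPC1 promoter upstream of luciferase were treated with compounds for 24 h, and promoter activation was read as luminescence.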
ELG1 DNA repair: qHTS screen for small molecules that inhibit ELG1-dependent DNA repair in human embryonic kidney (HEK293T) cells expressing luciferase-tagged ELG1; HEK293T ELG1-luciferase reporter, luminescence, 16 h; DNA damage induced by 5-fluorouridine; Potency, µM (highest dose often 46.1 µM), for inactives: top-dose activity change, negative = inhibition, actives largely listed as inhibitors; actives 2.3% (n = 330,000); further: on the % scale 0 is the no-effect control and ±100 the full control effect; nearly all actives have a fitted effect of over 55% in size
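Overnight (16 hr) co-exposure of 2,000 cells/well to 5-fluorouridine and compound at 37 °C preceded detection. Luciferase was quantified via ONE-Glo luminescence; loss of signal denotes inhibition.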
ELG1 genotox: qHTS screen for small molecules that induce genotoxicity in human embryonic kidney (HEK293T) cells expressing luciferase-tagged ELG1 | Potency, µM (doses to about 46 µM), for the others: top-dose activity change, positive = activation, usual class: activators | AID 504466, 2011 | actives 1.3% (n = 330,000) | HEK293T ELG1-luciferase reporter, luminescence, 16 h; further: % of control where 0% means no effect; nearly all actives have a fitted effect of over 60% in size
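HEK293T cells expressing luciferase-tagged ELG1 were treated with compound or DMSO for 16 hr at 37°C. Luciferase activity was then read after 30 min with ONE-Glo at room temperature; rising signal flags genetic stress.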
Numbers without * were called inactive; ? = inconclusive; / = no result shown; [ ] = dose if it differs, or a comment. Only some compounds are listed: those with a hit (about 9.2% of all), similar ones and a draw of the others. The call rests on the fitted dose curve; in most records, active means well fitted curve in the direction sought with a large enough effect; inconclusive means small, poorly fitted or top-dose-only effect, or another doubt; inactive means no such curve, though single readings can be large; an effect the other way counts as inactive or inconclusive. Potency means the concentration at half of the fitted maximal effect.

SMILES	FLuc modulator	SMN2 splice up	Rab9 prom act	NPC1 promoter act	ELG1 DNA repair	ELG1 genotox
CCOc1ccc(NC(=O)CSc2ncc(-c3ccc(F)cc3)n2Cc2ccco2)cc1	-1%	/	-12%	-1%	16µM*	-8%
Cc1cc(OCc2cc(C(=O)N(C)Cc3ccccn3)no2)cc(C)c1Cl	12µM*	/	4µM*	4µM*	?	?
Cc1cnn(C(=O)c2cc(-c3ccccc3)nc3ccccc23)c1	17µM*	7%	8%	2%	-1%	-3%
Cc1nc(COc2ccccc2Cl)sc1-c1ccnc(N)n1	11µM*	/	16%	2%	18%	3%
CCOC(=O)c1ccc(NC(=O)c2cc3c(=O)n(C)c4ccccc4c3n2C)cc1	-4%	5%	/	/	/	/
Cc1cccc(N(C(=O)c2csnn2)C(C(=O)NC2CCCCC2)c2ccncc2)c1 (configuration not stated)	-2%	/	-5%	3%	15%	0%
CCOc1cc(C2NN=C(c3ccc(C)cc3)S2)ccc1O (configuration not stated)	5.4µM*	16µM*	3.5µM*	3.2µM*	?	?
CCc1ccc(Nc2nnc(SCC(=O)NC(=O)CN3CCCC3=O)s2)cc1	3µM*	/	3%	0%	?	7%
CC1CN(C(=O)/C=C/c2ccc3c(c2)OCO3)CC(C)O1 (configuration not stated)	-7%	7%	0%	-2%	8%	2%
O=C(Nc1ccccc1Cl)NC1CCCCCCC1	13µM*	/	?	?	?	?
CCc1ccc(N2CC(C(=O)Nc3ccc(C)c(S(=O)(=O)N4CCOCC4)c3)CC2=O)cc1 (configuration not stated)	-15%	/	-19%	-3%	21µM*	-9%
Cc1cc(/C=N/Nc2nc(N)ncc2[N+](=O)[O-])c(C)n1-c1ccccc1F	0.048µM*	/	-17%	?	?	?
O=C(O)c1cc(NN=C2c3ccccc3-c3ccccc32)ccc1Cl	?	/	0%	-3%	?	1%
Cc1cccn2cc(-c3ccc4c(c3)NC(=O)CO4)nc12	11µM*	/	?	25%	?	11%
CCN(CC)C(=O)Cc1cc(C(=O)O)c2ccccc2n1	4%[2.3 µM]	/	10%	2%	1%	0%
CCOc1ccccc1Nc1nnc(SCc2nnc(-c3cc(OC)c(OC)c(OC)c3)o2)s1	-1%	-18%	-2%	0%	5.8µM*	-6%
O=S(=O)(c1cccc(Cl)c1)c1nnn2c1nc(NC1CCCCCC1)c1sccc12	3%	/	/	/	/	/
CCOc1cccc2cc(C(=O)NC(C)c3ccccc3)c(=N)oc12 (configuration not stated)	1%	/	3%	0%	13%	-2%
COc1ccc(OCC(=O)Nc2nc3cc4c(cc3s2)OCCO4)cc1	/	/	/	/	7%	-2%
O=C(O)c1ccc(CSc2nnc(COc3ccc(Cl)cc3Cl)o2)cc1	19µM*	4%	21%	17%	?	?
CCC(=O)Nc1cccc(NC(=S)NC(=O)c2ccccc2)c1	15µM*	11µM*	?	2.8µM*	?	16%
Cc1cccc(CN2CCC(n3nccc3NC(=O)CCCc3ccccc3)CC2)n1	2%	/	4%	-1%	7%	-4%
Cc1ccc(N2C(=O)c3ccc(N)cc3C2=O)cc1	7.6µM*	/	4µM*	3.5µM*	?	3.7µM*
COc1ccc(OC)c(-c2noc(N3CCN(c4ccc(Cl)cc4)CC3)n2)c1	-1%	/	/	/	/	/
